Screens deposited in PubChem BioAssay by The Scripps Research Institute Molecular Screening Center.
In the library only some 0.9% were active in any assay of this set; here they are far more common.
TR-FRET SRC-2 ct: TR-FRET signal artefacts, primary screen, artefact control for PPARgamma SRC-2 agonist project, biochemical | TR-FRET artefact counter-screen; active compounds read high | TR-FRET ratio at 8 µM | hit rate 0.4% among 200,000 | AID 1049, 2008
PPARg SRC-3 ag: PPARgamma agonists recruiting SRC-3 coactivator, primary screen, biochemical. hit rate 0.26% among 200,000. activation, % at 8 µM. biochemical PPARgamma/SRC-3 coactivator recruitment assay. Peroxisome proliferator-activated receptor gamma (Homo sapiens), P37231. AID 731, 2007; in the data active = activation above about 23%
Target sequence (P37231 whole entry, looked up): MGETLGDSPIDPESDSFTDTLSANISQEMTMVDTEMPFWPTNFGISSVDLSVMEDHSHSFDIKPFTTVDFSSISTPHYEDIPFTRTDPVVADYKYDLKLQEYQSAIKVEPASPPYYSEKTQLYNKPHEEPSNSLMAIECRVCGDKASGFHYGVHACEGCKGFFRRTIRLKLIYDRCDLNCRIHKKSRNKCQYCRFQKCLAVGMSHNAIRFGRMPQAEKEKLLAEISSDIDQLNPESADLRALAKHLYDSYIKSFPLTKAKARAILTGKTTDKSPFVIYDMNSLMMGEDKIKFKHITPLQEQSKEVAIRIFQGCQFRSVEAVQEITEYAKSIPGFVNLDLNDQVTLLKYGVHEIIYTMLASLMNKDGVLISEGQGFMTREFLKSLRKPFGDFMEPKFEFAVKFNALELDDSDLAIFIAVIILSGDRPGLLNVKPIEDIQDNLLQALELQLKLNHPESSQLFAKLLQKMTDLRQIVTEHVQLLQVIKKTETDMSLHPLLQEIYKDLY
SRC3 TRFRET art: TR-FRET detection interference compounds, artefact control for PPARgamma SRC-3 recruitment agonists, biochemical, TR-FRET ratio. TR-FRET ratio at 8 µM. TR-FRET artefact counter-screen, PPARgamma/SRC-3 format; active compounds read high. hit rate 0.39% among 99,000
PPARg SRC1 recr: PPARgamma agonists recruiting SRC-1 coactivator, primary screen, biochemical; AID 631, 2007; activation, % at 8 µM; hit rate 0.41% among 200,000; PPARgamma-SRC-1 coactivator recruitment biochemical assay; in the data active = activation above about 19%
SRC1 TRFRET art: TR-FRET detection interference compounds, primary screen, artefact control for PPARgamma SRC-1 recruitment agonists, biochemical, TR-FRET emission ratio; TR-FRET detection artefact counter-screen; active compounds read high; TR-FRET ratio at 8 µM; hit rate 0.34% among 99,000; AID 1051, 2008; in the data active = TR-FRET ratio above about 2300
PPARg SRC2 recr: agonists of PPARg-SRC-2 recruitment, primary screen, biochemical, HTS | activation, % at 8 µM | PPARgamma LBD-SRC-2 recruitment | AID 1032, 2008 | hit rate 0.34% among 200,000; in the data active = activation above about 22%
A number is an active result; - = inactive; . = not tested or not shown. Rule as the data show it, unless noted: active = TR-FRET ratio above about 2000; inactive = the rest.

SMILES	TR-FRET SRC-2 ct	PPARg SRC-3 ag	SRC3 TRFRET art	PPARg SRC1 recr	SRC1 TRFRET art	PPARg SRC2 recr
COCCOC(=O)c1c(C)oc2ccc(OC(=O)COc3c(F)c(F)c(F)c(F)c3F)cc12	-	-	.	-	.	-
CC(C)(C)OC(=O)N/N=C/c1cccc([N+](=O)[O-])c1	-	-	-	-	-	-
C[C@H]1CCC[C@]2(O[C@@H](CCO)C[C@H](O)[C@H]2O)O1	-	-	-	-	-	-
COc1cc(OC)cc(C(=O)NCC(=O)OCC(=O)c2ccc3c(c2)-c2ccccc2C3)c1	2065	-	2602	-	-	-
CC(=O)c1c(O)c2ccccc2n(C(C)C)c1=O	-	-	-	-	-	-
Cc1[nH]c2ccccc2c1/C=N/Nc1nncn1N	-	-	-	-	-	-
Cc1ccc(S(=O)(=O)N2CCCC(C(=O)N(Cc3cccs3)C3CC3)C2)cc1 (stereo not drawn)	2180	-	-	-	-	-
Nc1c(C(=O)Nc2ccc(S(=O)(=O)N3CCCC3)cc2)sc2nc3cc4c(cc3cc12)CCC4	-	-	-	-	-	-
Cc1cccn2c(=O)c3cc(C(=O)NCCN4CCOCC4)c(=N)n(CCc4ccccc4)c3nc12	-	28	.	-	.	-
COc1cc(OC)cc(-n2nnnc2SCC(=O)Nc2ccc(C(C)=O)cc2)c1	-	-	.	51	.	-
Cc1ccc(NC(=O)COc2ccc(S(=O)(=O)N3CCOCC3)cc2)cc1	-	-	.	-	.	-
COc1ccc(N2CCC(CNC(=O)Nc3ccccc3)C2)cc1 (stereo not drawn)	-	-	.	-	.	24
O=C(COC(=O)c1ccccc1C(=O)c1ccccc1)NCCc1ccccc1	-	-	-	21	-	-
COC(=O)c1ccc(NC(=O)c2ccccc2SC)cc1	-	-	.	-	.	-
Cc1ccc(OCC(=O)Nc2cc(-c3nn4c(C)nnc4s3)ccc2C)cc1	-	-	-	-	-	-
Cc1ccc(-c2nsc(SCC(=O)Nc3ccc4c(c3)OCO4)n2)cc1	-	-	-	-	-	-
CCOC(=O)/C(C#N)=C/c1cc2ccccc2nc1N1CCCCC1	2031	-	2129	-	-	-
CCCn1c(C)cs/c1=N\C(=S)Nc1ccccc1	-	-	2212	-	-	-
CCCN(CCC)CCCNC(=O)c1cc2c(=O)[nH]c3ccccc3c2n1C	-	-	-	-	-	-
CCn1c(=O)c2c3c(sc2n2cnnc12)CCC3	-	-	.	-	.	-
CCOc1ccccc1-c1nc(-c2ccc(NC(=O)Cc3ccccc3OC)cc2)no1	2140	-	.	-	.	-
COc1ccc2cc(C(=O)C3CCCN(C(=O)c4csnn4)C3)ccc2c1 (stereo not drawn)	-	-	-	-	-	-
CCOC(=O)c1c(NC(=O)C(C)Sc2cn(C)c3ccccc23)sc2c1CCC2 (stereo not drawn)	-	-	-	-	-	24
O=C(NCCCCCCNC(=O)c1ccc(Br)s1)c1ccc(Br)s1	2455	-	.	-	.	-
Cc1ccc(C(=O)c2cnc3cc4c(cc3c2S(=O)(=O)c2ccccc2)OCCO4)cc1	-	-	2485	-	-	-
SMILES	TR-FRET SRC-2 ct	PPARg SRC-3 ag	SRC3 TRFRET art	PPARg SRC1 recr	SRC1 TRFRET art	PPARg SRC2 recr
CCc1cccc(C)c1NC(=S)NCc1ccc2c(c1)cc(C)n2C	-	-	2094	-	-	-
O=C(COc1ccccc1)Nc1nc(-c2ccc(S(=O)(=O)N3CCOCC3)cc2)cs1	2563	-	.	-	.	-
CN(C)c1ccc(P(=O)(CC(=O)N/N=C/c2ccc(C#N)cc2)OCCCl)cc1 (stereo not drawn)	-	-	-	-	-	-
Cc1ccc(SCC(=O)NC(=O)NC(C)C)c(C)c1	-	-	-	-	-	-
CCOC(=O)N1CCN(S(=O)(=O)c2ccc(C(=O)Nc3sc4c(c3C#N)CCC4)cc2)CC1	-	-	.	-	.	-
O=C(NCc1ccco1)c1cc(-c2cccnc2)nc2ccccc12	-	-	-	-	2325	-
COc1cccc(-c2csc(N3CCN(C(=S)Nc4ccc(Cl)cc4)CC3)n2)c1	3147	-	.	-	.	-
O=C(N/N=C/c1cn(-c2ccccc2)nc1-c1cccnc1)c1cccnc1	-	-	-	-	2335	-
S=C(c1ccc(-c2cccc(Cl)c2)o1)N1CCOCC1	-	-	-	-	-	-
